High-throughput results: PubChem BioAssay, National Center for Advancing Translational Sciences (NCATS)
Rows were chosen to be rich in hits. Some 22% of all compounds tested hit in one or more screens of this group.
Pf growth 48h: inhibits P. falciparum growth in the first generation, 48 h. P. falciparum luciferase growth in erythrocytes, 48 h. Potency, µM (series often up to 28.7 µM), hits mostly inhibitors. 310,000 tested, 5.9% active
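Erythrocytes infected with P. falciparum carrying an integrated firefly luciferase reporter (2% hematocrit, 0.1% parasitemia final) were exposed to compounds in RPMI 1640 with 0.5% Albumax at 37 C, 5% CO2. Growth inhibition was scored as reduced luminescence.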
Shiga toxin inh: inhibitors of Shiga toxin in Vero cells | Vero cells, Shiga toxin protein synthesis inhibition reporter | inhibition, % at 38.7 µM | 290,000 tested, 9.2% active | AID 2315; in the data active means inhibition mostly above about 28%, no sharp cut-off; inactive means mostly below about 43%
CHX counter: counter-screen hit for Shiga toxin inhibitors, cycloheximide; cell reporter, cycloheximide protein synthesis inhibition counterscreen; max response, %; 300,000 tested, 12% active; AID 2314; in the data active means max response mostly above about 13%, no sharp cut-off; inactive means mostly below about 14%; further: read at 38.3 µM for the half of the compounds with a filed dose
Pf growth 96h: P. falciparum growth inhibition at 96 hour, primary screen for plastid delayed-death inhibitors | P. falciparum luciferase reporter growth, 96 h | Potency, µM (series often up to 28.7 µM), hits mostly inhibitors | AID 504834 | 320,000 tested, 6.9% active
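Parasite growth measured via integrated firefly luciferase reporter in P. falciparum. Infected erythrocytes at 2% hematocrit, 0.05% parasitemia final were treated 96 hours at 37 C under 5% CO2, and luminescence was read.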
LmPK inh: blocks Leishmania mexicana pyruvate kinase activity | Potency, µM (series often up to 57.5 µM), most hits filed as inhibitors | purified LmPK, Kinase-Glo ATP luminescence, 1 h | 290,000 tested, 0.37% active | Q27686
Target sequence (Q27686 whole entry, looked up): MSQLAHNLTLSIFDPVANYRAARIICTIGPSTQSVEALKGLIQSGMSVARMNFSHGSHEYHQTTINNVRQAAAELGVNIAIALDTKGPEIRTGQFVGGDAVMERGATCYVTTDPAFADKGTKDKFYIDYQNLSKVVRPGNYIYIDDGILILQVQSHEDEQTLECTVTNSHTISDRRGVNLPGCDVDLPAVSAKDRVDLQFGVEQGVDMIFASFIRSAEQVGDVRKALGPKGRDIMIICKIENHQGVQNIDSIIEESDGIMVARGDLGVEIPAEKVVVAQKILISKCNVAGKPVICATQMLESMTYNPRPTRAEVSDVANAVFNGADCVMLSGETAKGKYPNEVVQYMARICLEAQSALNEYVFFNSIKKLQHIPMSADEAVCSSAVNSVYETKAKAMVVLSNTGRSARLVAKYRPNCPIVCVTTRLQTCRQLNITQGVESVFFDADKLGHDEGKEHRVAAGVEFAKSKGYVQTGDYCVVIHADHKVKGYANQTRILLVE
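Pyruvate kinase activity monitored as ATP production (luciferase luminescence). Conditions: 0.1 nM enzyme, 0.5 mM PEP, 0.1 mM ADP, 1 h, RT; normalized against uninhibited and no-enzyme wells.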
Hits are given with their value; 0 = inactive; ? = inconclusive; - = no result shown; + = active, no number. Unless noted, the call rests on the fitted dose curve; in most records, active means well fitted inhibition curve with a large enough effect; inconclusive means small, poorly fitted or top-dose-only effect, or another doubt; inactive means no such curve, though single readings can be large or run the other way.

SMILES	Pf growth 48h	Shiga toxin inh	CHX counter	Pf growth 96h	LmPK inh
COc1ccc(NC(=O)c2ccco2)cc1NC(=O)c1ccco1	0	0	0	0	0
COC(=O)CNC(=O)C1(C)C=CCN1C(=O)c1ccccc1 (centres undefined)	0	94.5	40.1	0	0
CCC(C)NC(=O)C1CCN(S(=O)(=O)c2ccc(Br)s2)CC1 (centres undefined)	?	0	0	10µM	0
O=C(O)/C=C/C(=O)NCCCc1ccccc1	0	0	0	?	0
COC(=O)[C@H](CC(C)C)NC(=O)Nc1ccccc1F	0	0	0	0	0
O=C(NC1CCCCC1)C(c1ccncc1)N(C(=O)c1csnn1)c1ccccc1 (centres undefined)	0	0	0	0	0
c1ccc(-c2cn(-c3ccccc3)c3[n+]2CCS3)cc1	?	0	0	?	0
CC(C)C(=O)NC(NC(=O)C(C)C)c1ccc([N+](=O)[O-])cc1	0	0	0	0	0
Cc1ccc(S(=O)(=O)NCc2ccc(C(=O)NC3CCCCC3)cc2)cc1	0	0	0	?	0
CCOc1ccccc1NS(=O)(=O)N(C)C	-	0	0	13µM	0
CC(C)C(=O)Nc1ccc(NC(=O)c2cccnc2)cn1	0	0	0	0	0
CCN=C1NN=C(c2c[nH]c3ccccc23)CS1	0	38	32	0	0
Cc1ccc(S(=O)(=O)N2CCN(C(C)C(=O)Nc3ccccc3-c3ccccc3)CC2)cc1 (centres undefined)	9.28µM	0	0	7.38µM	0
COc1ccc(C2=CC(c3ccc(Cl)cc3)n3cnnc3N2)cc1OC (centres undefined)	10.4µM	0	0	-	0
COc1ccc(NC(=S)N2CCN(C(=O)C3CCCO3)CC2)c(OC)c1 (centres undefined)	0	0	0	0	0
O=C(Nc1cccc([N+](=O)[O-])c1)N1CCCCCC1	0	0	0	3.7µM	0
COc1ccc(N=Cc2oc3ccc4ccccc4c3c2O)cc1	0	72	50	0	0
Cc1ccc(Cl)cc1N1CCN(C(=O)C2CCN(S(=O)(=O)c3c(C)nn(C)c3C)CC2)CC1	8.3µM	0	0	-	0
Cc1ccc(-c2nn(CCC(N)=O)c(=O)c3ccccc23)cc1	0	0	0	?	0
Cc1ccccc1N=C(N)Nc1ccccc1C	?	-	-	10µM	-
Clc1cc(Br)ccc1OCCN1CCOCC1	0	0	31	0	0
CCC1=C(OC(=O)N(CC)CC)N2C(=O)OC(=NCCOC)[C@]2(Cc2ccccc2)[C@H]2C1=CC[C@H]1C(=O)N(CC(=O)OC)C(=O)[C@H]12	9.28µM	0	0	?	0
Cc1cccc(NC(=O)C(c2ccccc2Cl)N2CCOCC2)c1 (centres undefined)	12µM	0	0	15µM	0
Cc1[nH]c2c(Br)cccc2c1[C@H]1[C@@H](CC#N)C1(C)C	?	62.8	41.9	?	0
Cc1ccc(C(=O)C[n+]2cc(Br)cc(Br)c2)cc1[N+](=O)[O-]	9.28µM	0	0	?	0
SMILES	Pf growth 48h	Shiga toxin inh	CHX counter	Pf growth 96h	LmPK inh
COc1cccc(NC(=O)CN(C)C(=O)c2ccc(COc3ccccc3)o2)c1	14.7µM	-	-	14.7µM	-
C=CCOc1c(Br)cc(/C=N/n2c(CC)n[nH]c2=S)cc1Br	0	0	0	?	0
CC(C)c1ccc(OC(=O)NCCO)cc1	0	44.1	14.7	-	0
COc1ccccc1OCCSc1nc(N)cc(N)n1	0	+	0	0	0
CC(Sc1nnc(Cc2ccccc2)n1C)C(=O)NC1CC1 (centres undefined)	0	-	-	0	-
CC(C)=CCCC(C)CN1CCC(n2nccc2NC(=O)c2ccc3c(c2)OCO3)CC1 (centres undefined)	10µM	0	0	?	0
CCn1c(CN2CCOCC2)nnc1SCC(=O)Nc1ccc(C(C)=O)cc1	?	0	0	?	0
Cc1ccc(/C=C/C(=O)O)cc1S(=O)(=O)N1CCCCC1	0	0	0	0	0
O=C(CC1N=C2c3ccccc3N=C(SCc3ccc(Cl)cc3)N2C1=O)NCc1ccco1 (centres undefined)	3.3µM	0	20	-	0
Cc1cc2ncc(C(=O)Nc3ccccc3)c(C)n2n1	0	0	0	0	0
COCCNC(=O)COc1coc(CN2CCN(Cc3ccccc3)CC2)cc1=O	0	0	0	?	0
COc1cc(/C=C/C(=O)c2c(O)cc(C)oc2=O)cc(OC)c1O	-	0	0	0	0
COc1nc(C)ccc1-c1noc(-c2cccnc2)n1	0	-	19	0	0
COC(=O)c1ccc(C#Cc2ccccc2)o1	0	0	56	0	0
CC(OC(=O)/C=C/c1cccs1)C(=O)Nc1ccc(C(N)=O)cc1 (centres undefined)	0	-	-	0	-
Cc1ccc(S(=O)(=O)CCC(=O)OC(C)C(=O)N2CCc3ccccc32)cc1 (centres undefined)	?	-	-	0	-
O=c1cccccc1NCc1ccccc1	-	0	26	0	0
COC(=O)c1cc(S(=O)(=O)N(C)C2CCCCC2)c[nH]1	0	0	0	0	0
COc1cccc2cc(C(=O)Nc3cc(C)cc(C)c3)/c(=N/NS(=O)(=O)c3ccccc3)oc12	0	0	0	0	0
Cc1cc(NC(=O)COc2cccc([N+](=O)[O-])c2)no1	1.7µM	0	0	0	0
Cc1ccc2sc(NC(=O)CSc3nc(C)cc(C)c3C#N)nc2c1	0	78	47	0	0
C=C1CN(C(C(=O)OC)C(C)C)S(=O)(=O)c2ccc(F)cc21 (centres undefined)	-	0	0	-	-
COc1ccc(C(=O)NNC(=O)C(=O)Nc2cccc3ccccc23)cc1	0	0	0	?	0
COCCn1c(SCC(=O)Nc2cc(C)on2)nnc1C(C)C	0	0	0	0	0
Cn1cc([N+](=O)[O-])c(C(=O)NCc2cc3ccccc3[nH]2)n1	0	0	0	0	0
SMILES	Pf growth 48h	Shiga toxin inh	CHX counter	Pf growth 96h	LmPK inh
CCN(CC)CCC(c1cc(OC)c(OC)c(OC)c1)c1c(OC)cc(OC)c2c(C)cc(=O)oc12 (centres undefined)	9.3µM	0	0	?	0
Nc1ncnc2c1ncn2[C@@H]1O[C@H](CO)[C@@H](O)[C@H]1O	0	0	0	0	0
O=S(=O)(NCC1CCN(Cc2ccccc2)CC1)c1ccccc1C(F)(F)F	0	0	0	0	0
Fc1ccccc1N1CCN(C2CCCN(Cc3cccc(C(F)(F)F)c3)C2)CC1 (centres undefined)	0	0	0	?	0
Cc1ccc(C(=O)NC(=S)NCC(=O)c2ccccc2)cc1	0	0	17	0	0
Cc1c(NC2(C#N)CCCC2)c(=O)n(-c2ccccc2)n1C	0	0	0	0	0
